Screening data from PubChem.
IL1B secr inh: inflammasome signaling inhibition, IL-1 beta readout; 360,000 compounds, 4.7% hits; THP-1 LPS/ATP IL-1B secretion, AlphaLISA, 16 h; active compounds read low; AID 743279; activity change, % at 57.5 µM; in the data active = activity change below about -50%; inconclusive = mostly about -30% to -49%; note: % is set by controls: 0 for no effect and ±100 for the full control effect
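Secreted IL-1B measured by AlphaLISA bead assay after 16 h compound exposure of THP-1 cells; compounds (final up to 57.5 uM) added 1 h before LPS (250 ng/mL) and ATP (1.25 mM) stimulation; lower signal means less secretion.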
MCF10A rerep: inducers of DNA re-replication in MCF 10A breast cells; MCF 10A DNA re-replication, Hoechst nuclear intensity, 48 h; Potency, µM (series often up to 46.1 µM), for the others: at the top dose activity, positive = re-replication, actives largely listed as activators; 350,000 compounds, 2.9% hits; AID 624296; note: potency is the fitted concentration of half-maximal effect; % of control where 0% means no effect; nearly all actives have a fitted effect of over 50% in size
SW480 rereplic: inducers of DNA re-replication in SW480 colon cancer cells. Potency, µM (top dose mostly 46.1 µM), inactives show at the top dose re-replication activation, actives largely listed as activators. SW480 DNA re-replication, Hoechst DNA content imaging, 48 h. AID 624297. 340,000 compounds, 1.8% hits; note: potency is the fitted concentration of half-maximal effect; % of control where 0% means no effect; nearly all actives have a fitted effect of over 55% in size
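Image-based read-out: total Hoechst fluorescence of nuclei (405 nm excitation, 500-530 nm emission), with hits raising the fraction of high-intensity nuclei. SW480 colon cells incubated 48 hr with compounds at 37 C.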
Chronic BCR inh: chronic active BCR signaling inhibition. ABC-DLBCL IkBa-CBG/CBR reporter, luminescence ratio, 4 h. Potency, µM (highest dose often 46.1 µM), for inactives: at the highest dose activity change, negative = inhibition, actives largely listed as inhibitors. 340,000 compounds, 0.05% hits. AID 493014; active = well fitted inhibition curve with a large enough effect in the signal ratio, with a control signal flat, not every such curve was filed as active; inconclusive = small, poorly fitted or top-dose-only effect, or effect the other way, or a change in a side signal; the % refers to the signal ratio;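 note: potency is the fitted concentration of half-maximal effect; plate controls were basal doxycycline-induced cells for no effect and cells given 10 µM MG132 for full effect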
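Compounds up to 46 uM were incubated four hours with TMD8 cells whose green CBG68 luciferase is fused to IkappaBalpha; red CBR luminescence normalised the signal, and concentration-effect curves were fitted to fusion, red and ratio data.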
TDP1 cell CPT: growth inhibition of DT40 Tdp1-/-;hTDP1 cells with camptothecin (screen for TDP1 inhibitors) | chicken DT40 Tdp1-/-;hTDP1 cells + 20 nM CPT, ATP luminescence, 48 h | Potency, µM (series often up to 46.2 µM), for inactives: at the highest dose activity change, negative = growth inhibition, most hits filed as inhibitors | 420,000 compounds, 12% hits | AID 686979; note: potency is the fitted concentration of half-maximal effect; % is set by controls: 0 for no effect and ±100 for the full control effect; nearly all actives have a fitted effect of over 55% in size
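Chicken DT40 Tdp1-/- cells stably complemented with human TDP1 were seeded at 400 cells/well in medium containing 20 nM camptothecin, exposed to pin-transferred compounds, and grown at 37 °C for at least 48 hr. Viability was read as ATP luminescence.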
TDP1 cell noCPT: qHTS for Inhibitors of human tyrosyl-DNA phosphodiesterase 1 (TDP1): qHTS in cells in absence of CPT. DT40 Tdp1-/- hTDP1 cells, no CPT, ATP luminescence, 48 h. Potency, µM (series often up to 46.2 µM), inactives show top-dose activity change, negative = growth inhibition, actives largely listed as inhibitors. 420,000 compounds, 15% hits. AID 686978, 2013; note: potency is the fitted concentration of half-maximal effect; % is set by controls: 0 for no effect and ±100 for the full control effect; nearly all actives have a fitted effect of over 55% in size
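Camptothecin absent (DMSO only). Human TDP1-complemented DT40 knockout cells, 400 cells/well, 37 °C for minimum 48 hr; ATP measured via CellTiter-Glo, 30 min dark incubation, luminescence.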
Numbers without * were called inactive; u = inconclusive; x = no result shown; [ ] = dose if it differs, or a comment. The list is not random: actives were taken first. Their share in the collection is about 19%. Unless noted, calls come from the whole dose curve; as a rule, active = well fitted curve in the direction sought with a large enough effect; inconclusive = small, poorly fitted or top-dose-only effect, or another doubt; inactive = no such curve, though single readings can be large; an effect the other way counts as inactive or inconclusive.

SMILES	IL1B secr inh	MCF10A rerep	SW480 rereplic	Chronic BCR inh	TDP1 cell CPT	TDP1 cell noCPT
CCOC(=O)c1[nH]c2ccccc2c1NC(=O)c1ccccc1OC	x	x	x	x	23µM*	15µM*
Cc1c(C(=O)N(Cc2ccc(F)cc2)C2CCS(=O)(=O)C2)oc2ccccc12 (centres undefined)	u	-1%	-7%	0%	u	-28%
Cc1ccc(CNC(=O)C2CCN(S(=O)(=O)c3ccc4[nH]c(=O)ccc4c3)CC2)cc1	x	x	x	x	-17%	7%
COc1cccc(CCc2nnc(N)s2)c1	19	3%	-4%	0%	11%	7%
CCCCN(CC)C(=O)CSc1c2c(nc3ccc(Cl)cc13)CCCC2	x	x	x	x	7.3µM*	16µM*
CC1CCN(c2cc(N3CCN(C(=O)c4ccc(F)c(F)c4)CC3)c([N+](=O)[O-])cc2F)CC1	-26	1%	x	6%	u	23µM*
CC(=O)c1cc2c(cc1NC(=O)CSc1ncccn1)OCO2	-13	x	x	x	-12%	-23%
CN(CCOc1ccccc1)c1ccc(S(=O)(=O)N2CCCCC2)cn1	-29	1%	-1%	5%	u	21µM*
CCCCN(C=O)c1c(CC)nc2c(OCc3ccc(C(F)(F)F)cc3)cccn12	-65*	x	x	x	12µM*	12µM*
CC(=O)Nc1ccc(S(=O)(=O)N2CCC3(CC2)CC(=O)c2ccccc2O3)cc1	-6	-1%	-2%	8%	u	u
COc1ccc(C(=O)Nc2ccc(NC(=O)c3ccccn3)cn2)cc1	-1	0%	-10%	u	-7%	-20%
O=C(c1cc2nc(-c3ccccc3)cc(C(F)(F)F)n2n1)N1CCN2CCCC2C1 (centres undefined)	u	2%	0%	1%	-24%	u
Cc1cccc(CNc2ncnc3ccc(-c4cccc(Cl)c4)cc23)c1	x	x	x	-25%	x	x
COc1ccc(S(=O)(=O)N2CCC[C@H]2C(=O)N2CCC[C@H]2C(=O)N[C@@H](C)c2ccccc2)cc1C	24	x	x	x	u	u
CSc1ccc(CN2CCC(C)(Oc3ccc(C(C)=O)cc3)C2)cc1 (centres undefined)	7	x	x	x	u	u
CCOC(=O)c1c(C)[nH]c(C)c1S(=O)(=O)N(C)CC(=O)N1CCN(c2ccc(Cl)cc2)CC1	x	x	x	x	15µM*	u
C=CC[C@H](CC(=O)N(CCO)Cc1ccccc1)C(=O)N[C@H](COC(=O)[C@@H](CC=C)Cc1ccc(F)cc1)Cc1ccccc1	-56*	5%	17%	u	21µM*	21µM*
c1cncc(-c2nc(NCc3ccco3)c3ccccc3n2)c1	-29	4%	-5%	12%	-25%	u
CC(C)Cn1c(SCC(=O)N2CCCc3ccccc32)nc2ccccc2c1=O	-66*	21µM*	u	16%	16µM*	18µM*
Cc1ccc(O)c(C(=O)CC(=O)c2ccc(Cl)cc2)c1	0	u	u	u	7.3µM*	5.8µM*
CCOC(=O)CSc1nc2c(sc(=S)n2-c2ccc(CC)cc2)c(=O)[nH]1	72	3%	-5%	-6%	-30%	u
O=C(Cn1cc([N+](=O)[O-])ccc1=O)N1CCc2ccccc21	-1	-1%	u	2%	1%	-4%
CC(=O)O[C@]1(C(C)=O)CC[C@H]2[C@@H]3C=C(C)C4=CC(=O)CC[C@@H]4[C@H]3CC[C@@]21C	u	0%	-12%	-7%	u	4.6µM*
CC(C)NC(=O)CSc1nc(Cc2ccccc2)nc2ccccc12	-70*	u	-21%	-5%	u	u
CCOC(=O)c1c(CN(C)C)n(-c2ccc(C)cc2)c2cc(Br)c(O)cc12	-63*	u	27%	-5%	u	u
COC(=O)[C@]12CCCCC=C1N(CCc1ccc(OC)c(OC)c1)C(=O)[C@H](CC(=O)NCCCN1CCCC1=O)C2	0	x	x	x	10%	-16%
CCOC(=O)c1cc(-c2ccc(F)cc2)n(CCC(=O)Nc2cc(OC)cc(OC)c2)c1C	x	x	x	u	15µM*	16µM*
